pPAFAH FP inh: inhibitors of human plasma PAF acetylhydrolase (pPAFAH); inhibition, % at 3.39 µM; recombinant pPAFAH, FP-rhodamine probe fluorescence polarization; hit rate 1.5% among 330,000; Q13093;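 active = inhibition above the mean inhibition across the screen plus 3 SD, cut at about 25% in these data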;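 note: inhibitors block binding of the rhodamine activity-based probe so polarization drops; 0% = enzyme with DMSO and 100% = wells lacking pPAFAH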
Target sequence (Q13093 whole entry, looked up): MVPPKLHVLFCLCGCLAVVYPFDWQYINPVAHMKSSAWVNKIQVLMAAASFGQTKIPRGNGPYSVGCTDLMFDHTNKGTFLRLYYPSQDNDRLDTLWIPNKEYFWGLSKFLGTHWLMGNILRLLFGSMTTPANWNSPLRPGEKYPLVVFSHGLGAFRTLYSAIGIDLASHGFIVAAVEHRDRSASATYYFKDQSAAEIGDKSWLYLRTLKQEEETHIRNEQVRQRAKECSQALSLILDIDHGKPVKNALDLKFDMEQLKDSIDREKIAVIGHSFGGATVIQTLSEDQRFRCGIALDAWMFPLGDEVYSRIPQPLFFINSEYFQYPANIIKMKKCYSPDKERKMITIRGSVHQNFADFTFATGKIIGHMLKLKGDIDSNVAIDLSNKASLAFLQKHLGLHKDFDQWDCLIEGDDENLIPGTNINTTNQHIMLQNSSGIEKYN
PAFAH1B3 inh: PAFAH1B3 (human) inhibition; hit rate 0.28% among 340,000; Q15102; recombinant PAFAH1B3, FP-rhodamine probe, fluorescence polarization; AID 492972; inhibition, % at 3.39 µM;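 active = inhibition above the screen-wide average of all tested compounds plus 3 SD, cut at about 25% in these data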;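 note: 0% = enzyme with DMSO only and 100% = wells lacking PAFAH1B3 protein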
PME-1 primary: PME-1 (human) inhibition. hit rate 0.53% among 320,000. recombinant PME-1, FP-Rh probe fluorescence polarization. Q9Y570. AID 2130. inhibition, % at 5.9 µM;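 active = inhibition above the campaign mean of all compounds plus 3 SD, cut at about 26% in these data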;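 note: competitive labeling of PME-1 active site by serine hydrolase directed probe; 0% = PME-1 with DMSO and 100% = wells lacking PME-1 enzyme; inhibitors block probe labeling so polarization falls and inhibition rises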
PAFAH1B2 FP inh: blocks human PAF acetylhydrolase 1b catalytic subunit 2; P68402; recombinant PAFAH1B2, FP-rhodamine activity probe, fluorescence polarization; inhibition, % at 3.39 µM; hit rate 1.2% among 340,000; AID 492953;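 active = inhibition above the mean of all tested compounds plus 3 SD, cut at about 24% in these data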;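 note: 0% = enzyme with DMSO and 100% = wells lacking PAFAH1B2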
Fam108B inh: Fam108B inhibition, counter-screen for RBBP9 inhibitors; recombinant Fam108B, FP-Rh probe fluorescence polarization; inhibition, % at 9.51 µM; hit rate 0.33% among 300,000; AID 1947;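 active = inhibition above the screen mean inhibition plus 3 SD, computed separately per campaign, cut at about 18% in these data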;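 note: inhibitors lower polarization as less probe binds the enzyme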
PAFAH2 inh: PAFAH2 (human) inhibition | hit rate 0.99% among 340,000 | AID 492956 | Q99487 | recombinant PAFAH2, FP-rhodamine activity probe, fluorescence polarization | inhibition, % at 3.39 µM;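 active = inhibition above the mean over all tested compounds plus 3 SD, cut at about 30% in these data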;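 note: inhibitors block probe labeling of enzyme so polarization drops; 0% = enzyme with DMSO and 100% = wells lacking PAFAH2 protein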
Fam108b inh conf: Fam108b (mouse) hydrolase inhibition, confirmation assay | shares compounds with Fam108B inh | recombinant Fam108b, FP-Rh probe fluorescence polarization | inhibition, % at 9.51 µM | hit rate 44% among 930 | AID 1978;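 active = inhibition above a limit from the primary screen, the mean over all compounds plus 3 SD, cut at about 19% in these data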;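 note: 0% = median of active Fam108b wells and 100% = catalytically dead S170A mutant; inhibitors free the probe so polarization falls as inhibition rises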
Fam108b ABPP HTS: inhibits mouse Fam108b in gel-based ABPP | shares compounds with Fam108B inh | recombinant Fam108b, fluorophosphonate probe | inhibition, % at 20 µM | hit rate 44% among 260 | AID 588649; in the data active = inhibition above about 40%
* = called active by the depositor; / = no result shown; + = active, no number. Shown are actives, neighbours in structure and some others; about 2.9% of the full set was active somewhere.

SMILES | pPAFAH FP inh | PAFAH1B3 inh | PME-1 primary | PAFAH1B2 FP inh | Fam108B inh | PAFAH2 inh | Fam108b inh conf | others
CSC1=NSC2=NC(=O)/C(=C/c3coc4ccc(O)cc4c3=O)C(=N)N12 | 29* | 11 | -5 | 18 | 28* | 12 | 17
O=C(Nc1ccc(-c2csc(Nc3ccc(Cl)cc3)n2)cc1)c1cc([N+](=O)[O-])cc(C(F)(F)F)c1 | 5 | 16 | 9 | 11 | 29* | 20 | -5
O=C1C(Cc2ccccc2)Nc2ncnc(N3CCCCC3)c2N1Cc1ccc(Br)cc1 (stereo not given) | 8 | 3 | / | 2 | / | 3 | /
COc1ccccc1C(=O)CSc1n[nH]c(N)n1 | 7 | 12 | -3 | -2 | 0 | 2 | /
C/C(=N\OCc1nc2ccccc2c(=O)n1/N=C/c1cc([N+](=O)[O-])ccc1O)c1ccccc1 | 62* | 18 | 0 | 0 | 19* | 25 | -10
CC(=O)C1C(=O)c2c(cccc2[N+](=O)[O-])C1=Nc1ccc(S(N)(=O)=O)cc1 (stereo not given) | 25* | 35* | 26* | 23 | 20* | 39* | 22*
O=[N+]([O-])c1cccc(S(=O)(=O)NCCc2cccs2)c1 | 6 | 6 | 0 | 10 | -3 | 4 | /
N#Cc1ccc2ccn(CC(=O)NCc3ccccc3)c2c1 | 2 | -1 | 1 | 5 | 33* | -1 | 4
C[C@H](N)c1nnc(SCC(N)=O)o1 | 1 | 2 | 2 | -5 | -4 | -10 | /
CCOc1ccccc1Nc1nc(-c2sc(NC(=O)c3ccc([N+](=O)[O-])cc3)nc2C)cs1 | 14 | / | 19 | / | 22* | / | 24*
Cn1c(=O)c(NCCc2ccccc2)c2c3c(cccc31)C(=O)c1ccccc1-2 | 142* | 165* | 191* | 147* | 156* | 168* | 178* | Fam108b ABPP HTS=0
O=C(NC(CSCc1ccccc1)C(=O)N/N=C/c1ccc(O)cc1O)c1ccc([N+](=O)[O-])cc1 (stereo not given) | 21 | 15 | 0 | 1 | 23* | -3 | -10
CC(C)N=c1cc2n(-c3ccc(Cl)cc3)c3ccccc3nc-2cc1Nc1ccc(Cl)cc1 | 17 | 10 | 32* | -2 | 39* | 2 | 8
COc1ccccc1-c1nc2c3ccccc3nc(=S)n2[nH]1 | 5 | 7 | -5 | -2 | 2 | -3 | /
COc1cc2c(c(OC)c1OC)-c1ccc(N(C)CC(OC)OC)c(=O)cc1[C@@H](NC(C)=O)CC2 | 6 | 0 | 5 | 4 | 19* | -3 | -7
COc1ccc(-c2cc(C(=O)NNC(=O)c3csc(N4CCOCC4)n3)c3ccccc3n2)cc1 | 2 | -1 | -8 | 1 | 0 | -5 | /
O=C(Nc1ccc(-c2nc3ccccc3o2)cc1)c1ccc(N2CCOCC2)c([N+](=O)[O-])c1 | -6 | -1 | -3 | 2 | 20* | -2 | 1
Cc1ccc(NC(=O)CC(=O)c2ccc([N+](=O)[O-])cc2)cc1S(=O)(=O)Nc1cccc(Cl)c1 | -15 | 24 | 9 | 27* | 25* | 19 | 14
CCn1c(CSc2nnc(-c3cccnc3)n2-c2ccccc2C)nc2cc(C(=O)O)ccc21 | 42* | / | 76* | / | 69* | / | 90* | Fam108b ABPP HTS=0
CCN(C(=S)Nc1cccnc1)c1ccccc1 | 4 | 10 | -4 | 0 | -4 | 2 | /
O=[N+]([O-])c1cc(/C=N\Nc2nc(-c3ccccc3)cs2)ccc1O | 31* | 22 | 23 | 13 | 25* | 32* | 25*
Cc1cccc(OCc2nc(C#N)c(NCc3ccc4c(c3)OCO4)o2)c1 | 0 | 2 | -6 | 7 | 2 | 3 | /
CC(=NNC(=O)c1ccncc1)c1ccccc1O | / | 10 | / | 4 | / | -2 | /
COC(=O)C1(CCSC)NC(c2ccc(O)cc2)C2C(=O)N(c3ccc(F)cc3)C(=O)C21 (stereo not given) | -5 | 5 | -3 | -1 | 1 | 2 | /
O=[N+]([O-])c1cc([N+](=O)[O-])c2c(=Nc3ccccc3)n(-c3ccccc3)n(O)c2c1 | 22 | 24 | 22 | 17 | 19* | 20 | 27*

Compound activity deposited in PubChem BioAssay by The Scripps Research Institute Molecular Screening Center.
